# About 83,000 compounds went through this panel and 20% of them were active in at least one assay; those are over-represented in the sample as a whole.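 The endpoint reported here, percent growth, reads 100 for growth as untreated, 0 for no net growth and -100 for all cells dead.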 Active and inactive are the calls of the source. The calls were made as follows: active = growth percent below 10; inactive = the rest.
# Tested on: HL-60(TB) leukemia
# Assay: NCI-60 one-dose screen, 48 h (100 = growth as untreated, 0 = no growth, -100 = all killed)
# Conditions: 10 µM unless noted
row,Compound,growth
1,Cc1cc(C)c(NC(=O)c2sc3nc4c(cc3c2N)CN(Cc2ccccc2)CC4)c(C)c1,-10.3% (active)
2,O=c1oc2c(cnc3ccccc32)cc1-c1cccs1,98.2% (inactive)
3,COc1ccc(N2CCN(c3nc(-c4ccccc4)c(C#N)c(=O)[nH]3)CC2)cc1,55.2% (inactive)
4,CCOC(=O)c1noc2c1CCc1cn(Cc3cc(OC)cc(OC)c3)cc1-2,77.1% (inactive)
5,Cc1cccc(NC(=O)N/C(N)=N/c2nc3ccccc3s2)c1,5.69% (active)
6,COC(=O)[C@H](CSC)N(C)C(=O)[C@@H]1CSSC[C@@H](NC(=O)c2nc3ccccc3cc2O)C(=O)NCC(=O)N1C,0.567% (active)
7,COC(=O)c1cccc(Br)c1,81.6% (inactive)
8,FC(F)(F)c1cccc(Nc2nc(-c3ccccc3)nc3ncccc23)c1,-57.8% (active)
9,COC(=O)c1c2c(c[n+]([O-])c1C)C(=O)C(NCc1ccccc1)=CC2=O,-34.5% (active)
10,c1cc[n+](Cc2ccnc3ccccc23)cc1,84.7% (inactive)
11,O=S(=O)(Nc1ccc(Br)cc1)c1ccc(-c2cnc(C3CC3)o2)cc1,-36% (active)
12,CC1=C(C(=O)Nc2nc(-c3ccc(Cl)cc3)cs2)[C@H](c2ccc(O)cc2)NC(=O)N1,98.7% (inactive)
13,COc1cc(Cn2cc(F)c(=O)[nH]c2=O)cc(OC)c1,104% [50 µM] (inactive)
14,O=C(CCl)N1c2cccc3cccc(c23)N(C(=O)CCl)C1c1cn(-c2ccccc2)nc1-c1cccc([N+](=O)[O-])c1,27.7% (inactive)
15,CC[N+](CC)=c1ccc2nc3c(cc(N)c4ccccc43)oc-2c1,-55.6% (active)
16,CC(C)CCC[C@@H](C)[C@H]1CC[C@H]2[C@@H]3CC[C@H]4C/C(=N/O)CC[C@]4(C)[C@H]3CC[C@]12C,104% (inactive)
17,COc1cc(C(=O)c2cnc(-c3c[nH]c4cccc(C)c34)[nH]2)cc(OC)c1OC,-14.9% (active)
18,Cc1nc2ccc(C(=O)NCc3cc(C(=O)O)c(C)o3)cc2nc1C,103% (inactive)
19,CC1CCN(C(=O)CCCl)c2ccccc21 (centres undefined),112% (inactive)
20,Cc1ncc(C(=O)Nc2ccc(CN3CCN(C)CC3)c(C(F)(F)F)c2)cc1C#Cc1cnc(N)c2ncccc12,6.76% (active)

row,Compound,growth
1,O=c1[nH]ccc2nc(N3CCC(O)CC3)nc(Nc3cccc(C(F)(F)F)c3)c12,29.6% (inactive)
2,CC(=O)OCC1SC(OC(C)=O)C(NC(=O)/C=C/CCl)C(OC(C)=O)C1OC(C)=O (centres undefined),79.9% (inactive)
3,O=C1c2ccccc2C(=O)c2c1cccc2-n1nnc2ccccc21,82.1% (inactive)
4,O=C(O)C(Cc1ccccc1)C(=O)O,107% (inactive)
5,O=C(O)C1CCC(=O)N1C(=O)OCc1ccccc1 (centres undefined),84.1% (inactive)
6,C=C1C(=O)O[C@H]2[C@H]1CC/C(Cn1cc(-c3ccccc3C(F)(F)F)nn1)=C\CC[C@@]1(C)O[C@@H]21,-13.3% (active)
7,Cc1ccc(S(=O)(=O)Oc2ccc3sc4c(CO)ccc(NCCN(C)C)c4c(=O)c3c2)cc1,-51.1% [100 µM] (active)
8,Cc1cc2nc3[nH]c4ccccc4c3nc2cc1C,55.2% (inactive)
9,Cc1ccc(C2=NN(c3ccc(S(C)(=O)=O)cc3)C(=O)CC2)cc1,-12% (active)
10,CCOC(=O)c1cnc2ccc(Br)cc2c1Nc1cccc(S(=O)(=O)NC)c1,119% (inactive)
11,CCCCC1Nc2nc(SC)n(C)c(=O)c2CN(Cc2ccccc2)C1=O (centres undefined),111% (inactive)
12,CN(C)c1ccc(C2Nc3ccccc3-n3cccc32)cc1 (centres undefined),123% (inactive)
13,Cc1cc(C)c(C=O)c(C)c1,84.1% (inactive)
14,Nc1ccc(C2=NNC(=O)Cc3cc4c(cc32)OCCO4)cc1Cl,7.27% (active)
15,C=CC(=O)N1CC2(CC(n3nc(-c4ccc(Oc5ccccc5)cc4)c4c(N)ncnc43)C2)C1,62.3% (inactive)
16,O=C(Nc1ccc(C2=NCCCN2)cc1)c1ccc(C(=O)Nc2ccc(C3=NCCCN3)cc2)nc1,79% (inactive)
17,Cc1nc(Cl)cc(N(c2cc(Cl)nc(C)n2)c2ncc(C(=O)Nc3c(C)cccc3Cl)s2)n1,81.3% (inactive)
18,CC(C)(C)c1cc(C[P+](c2ccc(Cl)cc2)(c2ccc(Cl)cc2)c2ccc(Cl)cc2)cc(C(C)(C)C)c1O,3.1% (active)
19,CC(CC(=O)c1ccccc1)c1ccccc1 (centres undefined),102% (inactive)

# Reference: PubChem BioAssay (NCI)
